Laboratory results: the supplement of paper PMC6607015
Structures can show the parent of a compound that is named as a salt.

Legend:
Details in all cases: compound concentration in added solution (µM; 5 µl added to 20 µl cells): 10; 18 h
[1] = test system: A431; assay: LBPA endosome anti-LBPA integrated intensity (sum per cell), Z-score; higher = more LBPA staining
In short: (§1)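 Each value is a Z-score normalised in AcuityXpress from per-cell integrated LBPA or filipin intensity, taken over the whole cell or within LBPA endosomes. Duplicate 384-well imaging plates held 5 µl of 10 µM compound solution, onto which 3,500 HeLa MZ or A431 cells in 20 µl were seeded per well. After 18 h the cells were fixed in 4% PFA, stained with 6C4 anti-LBPA antibody, filipin, propidium iodide and CellTracker green, imaged four times per well at 20× and segmented in MetaXpress.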

[2] = test system: HeLa MZ; assay: as above
In short: as §1

[3] = test system: A431; assay: whole-cell filipin (free cholesterol) integrated intensity, Z-score; higher = more cholesterol staining
In short: as §1

[4] = test system: HeLa MZ; assay: as above
In short: as §1

[5] = test system: A431; assay: filipin (cholesterol) integrated intensity within LBPA endosomes, Z-score; higher = more cholesterol in LBPA endosomes
In short: as §1

[6] = test system: HeLa MZ; assay: as above
In short: as §1

Compound | LBPA endosome anti-LBPA integrated intensity (z-score) [1] | LBPA endosome anti-LBPA integrated intensity (z-score) [2] | whole-cell filipin (z-score) [3] | whole-cell filipin (z-score) [4] | filipin (z-score) [5] | filipin (z-score) [6]
CNCC[C@@H](Oc1ccccc1C)c1ccccc1 [Tomoxetine hydrochloride] | -0.073 | -0.709 | 0.0322 | -0.417 | -0.072 | -0.0592
Cc1c(Cl)cccc1Nc1ccccc1C(=O)O [Tolfenamic acid] | -0.417 | -0.76 | -0.809 | -0.604 | -0.464 | -0.636
COc1cc(C(=O)NS(=O)(=O)c2ccccc2C)ccc1Cc1cn(C)c2ccc(NC(=O)OC3CCCC3)cc12 [Zafirlukast] | -0.518 | -0.847 | -0.458 | -0.494 | -0.486 | -0.569
NCC[C@H](O)C(=O)N[C@@H]1C[C@H](N)[C@@H](O[C@H]2O[C@H](CN)[C@@H](O)[C@H](O)[C@H]2O)[C@H](O)[C@H]1O[C@H]1O[C@H](CO)[C@@H](O)[C@H](N)[C@H]1O [Amikacin hydrate] | -0.71 | -0.821 | -1.06 | -0.44 | -0.672 | -0.666
CC(C(=O)O)c1ccc2c(c1)[nH]c1ccc(Cl)cc12 (centres undefined) [Carprofen] | -0.569 | -1.21 | -0.098 | -0.307 | -0.398 | -0.538
NC[C@H]1O[C@H](O[C@H]2[C@H](O)[C@@H](O[C@H]3O[C@H](CO)[C@@H](O)[C@H](N)[C@H]3O)[C@H](N)C[C@@H]2N)[C@H](N)C[C@@H]1O [Tobramycin] | -0.535 | -1.57 | -0.669 | -0.773 | -0.528 | -0.681
CN(C)CCC=C1c2ccccc2C=Cc2ccccc21 [Cyclobenzaprine hydrochloride] | 2.59 | 2.51 | 1.71 | 0.233 | 2.57 | 2.22
CN(C)CCOc1ccc(/C(=C(/CCCl)c2ccccc2)c2ccccc2)cc1 [Toremifene] | 2.64 | 0.267 | 2.3 | 1.93 | 2.35 | 3.94
CN1CCN(CCCN2c3ccccc3Sc3ccc(S(=O)(=O)N(C)C)cc32)CC1 [Thioproperazine dimesylate] | 2.72 | 1.97 | 0.546 | -0.109 | 2.28 | 2.33
O=C(NCCN1CCOCC1)c1ccc(Cl)cc1 [Moclobemide] | -0.577 | -0.12 | -0.751 | -0.413 | -0.499 | -0.447
N/C(=N\C(=O)c1nc(Cl)c(N)nc1N)NCc1ccccc1 [Benzamil hydrochloride] | 0.224 | 1.13 | 0.167 | 0.672 | -0.0522 | 0.566
CCOc1ccc2ccccc2c1C(=O)N[C@@H]1C(=O)N2[C@@H]1SC(C)(C)[C@@H]2C(=O)O [Nafcillin sodium salt monohydrate] | -0.558 | -0.117 | -0.348 | -0.195 | -0.443 | -0.476
c1ccc(CNc2ncnc3nc[nH]c23)cc1 [Aminopurine, 6-benzyl] | -0.375 | -0.475 | -0.69 | -0.144 | -0.46 | -0.279
CCSc1ccc2c(c1)N(CCCN1CCN(C)CC1)c1ccccc1S2 [Thiethylperazine dimalate] | 3.37 | 1.8 | -0.311 | -0.392 | 1.25 | 1.79
Cc1c(-c2ccccc2)oc2c(C(=O)OCCN3CCCCC3)cccc2c1=O [Flavoxate hydrochloride] | -0.643 | -0.619 | -0.892 | -0.899 | -0.515 | -0.534
NC[C@@H]1O[C@@H](O[C@H]2[C@H](O)[C@@H](O[C@H]3O[C@H](CO)[C@@H](O)[C@H](N)[C@H]3O)[C@H](N)C[C@@H]2N)[C@@H](O)[C@H](O)[C@H]1O [Kanamycin A sulfate] | -0.635 | -0.981 | -0.97 | -0.361 | -0.515 | -0.597
O=C(C1CCCCC1)N1CC(=O)N2CCc3ccccc3C2C1 (centres undefined) [Praziquantel] | -0.253 | -0.0737 | -0.0988 | 0.0128 | -0.417 | -0.225
Nc1nc(=O)[nH]cc1F [Flucytosine] | -0.468 | -0.721 | -0.313 | -0.0984 | -0.463 | -0.623
CN1CCN(CC(=O)N2c3ccccc3C(=O)Nc3cccnc32)CC1 [Pirenzepine dihydrochloride] | -0.619 | -0.294 | -1.05 | -0.725 | -0.555 | -0.529
CCCCN1CCCCC1C(=O)Nc1c(C)cccc1C (centres undefined) [Bupivacaine hydrochloride] | -0.317 | -0.117 | -0.729 | -0.969 | -0.543 | -0.511
CN(C)CCOC(c1ccccc1)c1ccccc1.Cn1c(=O)c2[nH]c(Cl)nc2n(C)c1=O [Dimenhydrinate] | -0.457 | 0.504 | -0.514 | -0.355 | -0.463 | -0.165
CCOC(=O)N1CCC(=C2c3ccc(Cl)cc3CCc3cccnc32)CC1 [Loratadine] | 0.316 | 0.865 | 0.633 | 0.548 | 0.439 | 0.942

Compound | LBPA endosome anti-LBPA integrated intensity (z-score) [1] | LBPA endosome anti-LBPA integrated intensity (z-score) [2] | whole-cell filipin (z-score) [3] | whole-cell filipin (z-score) [4] | filipin (z-score) [5] | filipin (z-score) [6]
CC(C)NNC(=O)c1ccncc1 [Iproniazide phosphate] | -0.439 | -0.948 | -0.562 | -0.228 | -0.44 | -0.477
CN(C)CCN(Cc1ccc(Cl)cc1)c1ccccn1 [Chloropyramine hydrochloride] | 0.629 | 4.98 | 1.63 | 5.51 | 1.05 | 1.3
NC1CCN(c2nc3c(cc2F)c(=O)c(C(=O)O)cn3-c2ccc(F)cc2F)C1 (centres undefined) [Tosufloxacin hydrochloride] | -0.551 | -1.59 | -0.466 | -1.51 | -0.679 | -0.966
CC(=O)/N=c1/sc(S(N)(=O)=O)nn1C [Methazolamide] | -0.623 | -1.23 | -0.758 | -0.523 | -0.506 | -0.535
CC(C[N+](C)(C)C)OC(N)=O (centres undefined) [Bethanechol chloride] | -0.55 | -0.64 | -0.316 | -0.111 | -0.415 | -0.495
CCCCOc1cc(C(=O)OCCN(CC)CC)ccc1N [Benoxinate hydrochloride] | 1.79 | 1.63 | 0.624 | -0.0981 | 0.826 | 0.624
CC(C)Cc1ccc([C@H](C)C(=O)O)cc1 [S-(+)-ibuprofen] | -0.498 | -0.256 | -0.555 | -0.301 | -0.443 | -0.51
CC(=O)c1ccc(S(=O)(=O)NC(=O)NC2CCCCC2)cc1 [Acetohexamide] | -0.506 | -0.393 | -0.763 | -0.947 | -0.604 | -0.673
O=C(O)c1ccccc1OP(=O)(O)O [Fosfosal] | -0.256 | 0.942 | -0.159 | 0.251 | -0.274 | -0.0166
CC(C)NC[C@H](O)COc1ccc(CC(N)=O)cc1 [(S)-(-)-Atenolol] | -0.484 | 0.0669 | -0.593 | -0.509 | -0.513 | -0.661
NC(=O)c1ncn([C@@H]2O[C@H](CO)[C@@H](O)[C@H]2O)n1 [Ribavirin] | -0.391 | -0.778 | -0.377 | -0.839 | -0.376 | -0.688
CC(C)(C)NCC(O)COc1cccc2c1CCC(=O)N2 (centres undefined) [Carteolol hydrochloride] | -0.364 | 0.373 | -0.558 | -0.304 | -0.479 | -0.264
C[C@@H]1C[C@H]2[C@@H]3CCC4=CC(=O)C=C[C@]4(C)[C@@]3(Cl)[C@@H](O)C[C@]2(C)[C@@]1(OC(=O)c1ccco1)C(=O)CCl [Mometasone furoate] | -0.183 | 0.598 | -0.317 | 1.11 | -0.214 | 0.7
Cn1cnc([N+](=O)[O-])c1Sc1ncnc2[nH]cnc12 [Azathioprine] | -0.583 | -0.922 | -0.805 | -1.15 | -0.521 | -0.677
CCCCCCCN(CC)CCCC(O)c1ccc(NS(C)(=O)=O)cc1 (centres undefined) [Ibutilide fumarate] | 0.46 | 1.54 | 0.561 | 0.166 | 0.22 | 0.621
C=CC1=C(C(=O)O)N2C(=O)[C@@H](NC(=O)/C(=N\O)c3csc(N)n3)[C@H]2SC1 [Cefdinir] | -0.422 | -0.414 | -0.315 | -0.322 | -0.385 | -0.46
CO[C@@]1(NC(=O)Cc2cccs2)C(=O)N2C(C(=O)O)=C(COC(N)=O)CS[C@@H]21 [Cefoxitin sodium salt] | -0.479 | 0.482 | -0.426 | -0.439 | -0.487 | -0.515
CC(=O)N(CC(O)CO)c1c(I)c(C(=O)NCC(O)CO)c(I)c(C(=O)NCC(O)CO)c1I (centres undefined) [Iohexol] | -0.463 | 0.247 | -0.643 | -0.949 | -0.508 | -0.655
CCCCNc1ccc(C(=O)OCCN(C)C)cc1 [Tetraca? hydrochloride] | -0.207 | 0.761 | -0.403 | -0.308 | -0.238 | 0.182
Cc1nc2n(c(=O)c1CCN1CCC(c3noc4cc(F)ccc34)CC1)CCCC2 [Risperidone] | 0.208 | 1.64 | 0.491 | 0.264 | -0.0506 | 0.539
COCCCC/C(=N\OCCN)c1ccc(C(F)(F)F)cc1 [Fluvoxamine maleate] | 0.482 | 2.11 | 1.69 | 0.282 | 0.839 | 0.935
CCC1(C)CC(=O)NC1=O (centres undefined) [Ethosuximide] | -0.426 | -0.83 | -0.448 | -0.207 | -0.393 | -0.464
